Data as given in PubChem BioAssay AID1481 (The Scripps Research Institute Molecular Screening Center, 2009).
Hit rate of the full screen: of about 220,000 compounds, about 920 (0.42%) were called active. Cut-off read from the data, not from the text of the source: active = inhibition above about 15%; inactive = the rest. What follows is part of a selection rich in actives, with near analogues and random picks from the rest.

Each compound was assayed against Transitional endoplasmic reticulum ATPase (Homo sapiens) (UniProt P55072) (assay: p97 ATP hydrolysis blockers – biochemical, primary screen (AID 1481;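 note: 0% = DMSO vehicle and 100% = wells lacking enzyme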)). Details: recombinant p97 ATPase, Kinase-Glo ATP luminescence, 3 h; at 8 µM; stronger effect = higher value.
Sequence of Transitional endoplasmic reticulum ATPase (Homo sapiens) (P55072 whole entry, looked up): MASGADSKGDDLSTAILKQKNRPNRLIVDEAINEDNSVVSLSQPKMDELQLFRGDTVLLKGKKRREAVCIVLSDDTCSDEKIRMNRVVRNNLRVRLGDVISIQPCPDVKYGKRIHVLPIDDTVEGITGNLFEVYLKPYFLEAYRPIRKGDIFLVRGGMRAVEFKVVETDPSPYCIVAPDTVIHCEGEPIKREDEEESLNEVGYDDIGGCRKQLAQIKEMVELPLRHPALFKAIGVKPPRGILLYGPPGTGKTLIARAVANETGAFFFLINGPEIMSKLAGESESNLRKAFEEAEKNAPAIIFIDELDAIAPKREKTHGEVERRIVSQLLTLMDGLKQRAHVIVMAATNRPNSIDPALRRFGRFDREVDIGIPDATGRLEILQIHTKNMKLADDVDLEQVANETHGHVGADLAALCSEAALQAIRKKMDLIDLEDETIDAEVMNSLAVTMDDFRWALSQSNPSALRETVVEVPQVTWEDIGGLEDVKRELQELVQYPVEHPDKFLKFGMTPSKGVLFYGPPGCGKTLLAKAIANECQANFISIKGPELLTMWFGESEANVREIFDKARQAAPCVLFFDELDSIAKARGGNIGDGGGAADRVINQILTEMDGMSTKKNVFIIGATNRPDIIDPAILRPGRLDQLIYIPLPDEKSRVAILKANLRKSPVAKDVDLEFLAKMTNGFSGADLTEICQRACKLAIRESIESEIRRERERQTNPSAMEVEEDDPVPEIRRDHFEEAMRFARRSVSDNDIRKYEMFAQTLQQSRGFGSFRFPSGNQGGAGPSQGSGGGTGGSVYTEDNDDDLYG
With `S=C(Cc1ccc(Cl)cc1)N1CCOCC1` the inhibition was -3.61% (inactive). With `C/C(CC(=O)Nc1ccc(Cl)cc1)=N\NC(=O)C(=O)NCCO` the inhibition was 2.21% (inactive). With `COc1cc(S(=O)(=O)N2CCOCC2)ccc1NC(=O)COc1ccc(N(C)S(=O)(=O)c2ccc(C)cc2)cc1` the inhibition was 10.4% (inactive). For `Cc1cc(C)n2nc(C(=O)NC(C)(C)C)nc2n1`, the inhibition was -8.48% (inactive). For `CCOC(=O)N1CCC(c2cc(=O)n(-c3ccccc3)[nH]2)CC1`, the inhibition was 23% (active). For `CN1CCC(=NNC(=O)c2ccc(N(Cc3ccc(Cl)cc3)S(C)(=O)=O)cc2)CC1`, the inhibition was -1.22% (inactive). In the case of `COc1ccc(-c2[nH]ncc2/C=N/NC(=O)c2cc(Br)ccc2O)c(OC)c1`, the inhibition is reported as 19.8% (active). With `Cc1cc(C)c2c(n1)nn1c(-n3ccnc3)cc(C)nc21` the inhibition was 31.7% (active). With `CCCCN1C(=O)/C(=C/C=C2/C=Cc3ccccc3N2CC)SC1=S` the inhibition was 6.25% (inactive). For `CC1CCCN(C(C(=O)Nc2ccc(C(C)C)cc2)c2ccc3c(c2)OCO3)C1` (centres undefined), the inhibition was 15.3% (active). In the case of `CCSc1nc(-c2ccc(OC)cc2)cc(-c2ccc(OC)cc2)c1C#N`, the inhibition is reported as 0.73% (inactive). `CCC1CCCCN1S(=O)(=O)Cc1ccccc1Cl` (centres undefined) was tested, and the inhibition was 2.1% (inactive). For `Cc1nnc2n1N=C(c1ccc3c(c1)NC(=O)CO3)CS2`, the inhibition was 4.3% (inactive). In the case of `CCOc1c(Br)cc(/C=C2\C(=O)N(CCC#N)N=C2C)cc1OC`, the inhibition is reported as 26.9% (active). For `Cn1c(N)cc(-c2ccc(F)cc2)c(C#N)c1=O`, the inhibition was -2.35% (inactive). In the case of `COc1ccc(/C=N/N=C2/C(=O)Nc3ccccc32)cc1O`, the inhibition is reported as -3.95% (inactive). In the case of `O=C(NCCCO)/C(=C\C=C\c1ccccc1)NC(=O)c1ccccc1Cl`, the inhibition is reported as 6.57% (inactive). `CN1C(=O)C(CC(=O)Nc2ccccc2)S/C1=N/c1nccs1` (centres undefined) was tested, and the inhibition was 6.76% (inactive). In the case of `COc1ccccc1C(=O)Nc1nc2nc(-c3ccccc3)cc(=O)n2[nH]1`, the inhibition is reported as 14.8% (active). With `Oc1c(Cl)cc(Cl)c(Cl)c1Cc1c(O)c(Cl)cc(Cl)c1Cl` the inhibition was 31.6% (active). With `Nc1ccccc1Sc1ccc(C(F)(F)F)cc1[N+](=O)[O-]` the inhibition was -3.21% (inactive). `CCN1C(=O)/C(=c2\s/c(=C3\Sc4ccccc4N3C)c(=O)n2C)N(C)C1=S` was tested, and the inhibition was 2.09% (inactive). In the case of `COc1cc(C(F)(F)F)c(C(=O)N(C)c2ccc(Cl)cc2)cn1`, the inhibition is reported as -1.66% (inactive). `COc1ccc([N+](=O)[O-])cc1N(CC(O)CN(CC(C)C)CC(C)C)S(=O)(=O)c1ccc(C)cc1` (centres undefined) was tested, and the inhibition was -15% (inactive). With `O=C(/C=C/c1ccc(Cl)c([N+](=O)[O-])c1)c1cccnc1` the inhibition was -0.11% (inactive). In the case of `O=C(/C=C/c1ccc(Cl)c([N+](=O)[O-])c1)c1ccc(O)cc1`, the inhibition is reported as 19.3% (active). In the case of `Oc1c(C=Nc2cccc3nsnc23)ccc2ccccc12`, the inhibition is reported as 40.4% (active). With `CCN1CCc2nc(NC(=O)c3cc(F)c(F)cc3Cl)sc2C1` the inhibition was 4.45% (inactive). For `O=S(=O)(Cc1ccccc1)c1nc2ccccc2n1Cc1ccccn1`, the inhibition was 2.46% (inactive). For `CCOc1cc(-c2cc(-c3ccc(OC)cc3)nc(N)c2C#N)ccc1O`, the inhibition was 2.46% (inactive). With `COc1nc(N(C)C)nc(N2CC(=O)N(CCNS(=O)(=O)c3ccc(C)cc3)C2=N)n1` the inhibition was 5.1% (inactive). With `C#CCOCCOCCOCCNc1nc(N2CCN(C(=O)[C@H](CCCCN)n3cc([C@@H](N)C(C)CC)nn3)CC2)nc(N2CCN(C(=O)[C@H](Cc3ccc(O)cc3)n3cc([C@@H](N)C(C)CC)nn3)CC2)n1` (some centres undefined) the inhibition was 13.3% (inactive). For `CC(=O)c1cccc(-n2nnnc2SCC(=O)NNC(=O)C2CCCCC2)c1`, the inhibition was -0.28% (inactive). For `C=CCn1c(N)c(S(=O)(=O)c2cccs2)c2nc3ccccc3nc21`, the inhibition was 6.58% (inactive). With `Cc1cc(C)c2cc(CN(Cc3cccs3)Cc3nnnn3CC3CCCO3)c(=O)[nH]c2c1` (centres undefined) the inhibition was -6.18% (inactive). For `COc1ccc(CC(=O)NCC(=O)N/N=C/c2cc(Br)ccc2OC)cc1`, the inhibition was -3.65% (inactive). In the case of `O=C(c1nnc(-c2ccc(Cl)cc2)o1)C1CCCC1`, the inhibition is reported as -6.78% (inactive). With `C=CCNCCCCOc1ccccc1` the inhibition was -1.97% (inactive). In the case of `Cc1nn(-c2ccccc2)c2c1C(c1ccc(F)cc1)C(C#N)=C(N)O2` (centres undefined), the inhibition is reported as -4.19% (inactive). For `O=C(Nc1ccccc1Cl)c1ccc2nsnc2c1`, the inhibition was 2.33% (inactive). For `COCCNc1nc2nonc2nc1N(C)Cc1ccc(C)cc1`, the inhibition was -0.9% (inactive). With `CS(=O)(=O)N1CCC(C(=O)N2CCN(c3ccccc3)CC2)CC1` the inhibition was 1.55% (inactive). `O=C1N(c2ccc(Cl)cc2)C(c2ccc(Cl)cc2)N2CCCN12` (centres undefined) was tested, and the inhibition was 4.79% (inactive). For `OCCNc1nc2ccccc2n1-c1ncnc2sc3c(c12)CCC3`, the inhibition was -5.39% (inactive). In the case of `O=C(CN1CCCCC1)Nc1ccccc1Cl`, the inhibition is reported as -2.65% (inactive). `O=C(NC(=O)N1CCOCC1)c1ccccc1` was tested, and the inhibition was 5.31% (inactive). In the case of `CC(=O)Nc1ccc(CC#N)cc1`, the inhibition is reported as 3.27% (inactive). For `CCc1ccccc1NC(=O)CN(c1ccc(OC)cc1OC)S(=O)(=O)c1ccccc1[N+](=O)[O-]`, the inhibition was 0.37% (inactive). For `O=C(CSc1nc2ccc([N+](=O)[O-])cc2[nH]1)c1ccc(Cl)cc1`, the inhibition was 2.81% (inactive). In the case of `Cc1nc(-c2ccccc2)sc1-c1nnc(C2CC2)o1`, the inhibition is reported as -11.7% (inactive). With `CC(C)/C=N/NC(=O)c1cc(Br)ccc1O` the inhibition was -3.39% (inactive). For `CC(NC(=S)Nc1ccc(S(N)(=O)=O)cc1)c1ccc2c(c1)OCO2` (centres undefined), the inhibition was 0.42% (inactive). `Cc1[nH][nH]c(=O)c1C(c1ccc2c(c1)OCO2)c1c(C)[nH][nH]c1=O` was tested, and the inhibition was -1.45% (inactive). `CC(=O)Nc1nc2c(s1)C(=O)NCC(C)(C)C2` was tested, and the inhibition was 0.86% (inactive). For `Cc1cc(C)c2cc(CN(Cc3nnnn3Cc3ccc(F)cc3)C3CCCC3)c(=O)[nH]c2c1`, the inhibition was 28.6% (active). For `CCOC(=O)c1nnn(-c2nc(OC)nc(N(C)C)n2)c1-c1ccccc1`, the inhibition was -0.37% (inactive). With `C/C(CCc1ccccc1)=N\NC(=O)c1ccc(CN2CCOCC2)cc1` the inhibition was 6.17% (inactive). `O=C(NCCc1ccccc1)Oc1ccc(Cl)cc1` was tested, and the inhibition was -1.73% (inactive). For `CC1CCC(NC(=O)C2c3ccccc3C(=O)N2Cc2ccc3c(c2)OCO3)CC1` (centres undefined), the inhibition was -6.03% (inactive).
